Shown are actives, neighbours in structure and some others; about 12% of the full set was active somewhere.
G9a inh: blocks human histone lysine methyltransferase G9a; Q96KQ7; G9a H3K9 monomethylation, AlphaScreen, 2 h; Potency, µM (doses to about 102 µM), actives largely listed as inhibitors; 8.8% of 350,000 active; further: nearly all actives have a fitted effect of over 75% in size
Target sequence (Q96KQ7 913-1193 limits assumed): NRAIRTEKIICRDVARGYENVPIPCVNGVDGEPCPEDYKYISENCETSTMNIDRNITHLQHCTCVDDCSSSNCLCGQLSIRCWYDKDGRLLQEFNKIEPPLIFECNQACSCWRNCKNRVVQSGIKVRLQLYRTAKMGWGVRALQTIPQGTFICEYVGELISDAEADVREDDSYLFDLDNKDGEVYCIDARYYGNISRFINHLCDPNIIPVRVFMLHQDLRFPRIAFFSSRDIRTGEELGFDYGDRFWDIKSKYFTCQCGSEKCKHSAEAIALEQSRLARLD
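Compounds were preincubated with 20 nM G9a for 15 min, after which biotinylated H3K9 peptide (500 nM) and SAM (20 uM) started a 2 h room-temperature reaction. Monomethylated product was quantified by antibody-based AlphaScreen chemiluminescence.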
BAZ2B inh: BAZ2B (human) inhibition | Q9UIF8 | AlphaScreen BAZ2B-H3K14Ac peptide displacement | Potency, µM (highest dose often 114 µM), usual class: inhibitors | 4.4% of 360,000 active; further: nearly all actives have a fitted effect of over 60% in size
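AlphaScreen luminescence quantifies BAZ2B engagement of H3K14Ac peptide; the protein and biotinylated peptide are both at 50 nM final, buffer PBS pH 7.4 with 0.01% Tween-20, all steps at room temperature.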
JMJD2A Tudor inh: inhibitors of human JMJD2A Tudor domain. AlphaScreen JMJD2A-Tudor / H3K4me3 peptide binding. 4.4% of 390,000 active. O75164. Potency, µM (top dose mostly 114 µM), usual class: inhibitors; further: nearly all actives have a fitted effect of over 50% in size
Sfp PPTase inh: blocks B. subtilis Sfp PPTase activity; Q9F4F7; Biochemical Sfp PPTase activity, qHTS; Potency, µM, usual class: inhibitors; 3.5% of 310,000 active; AID 1490;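 further: the enzyme is Sfp with the accession as filed and its product quenches rhodamine fluorescence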
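Sfp 15 nM + cpd, 15 min RT; start w/ rhodamine-CoA 5 uM, BHQ-2-YbbR 12.5 uM (final); 50 mM Hepes pH 7.6, 10 mM MgCl2, 0.01% NP-40, 0.01% BSA; read 525/598 nm at 0 and 30 min.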
HP1b chromo inh: inhibitors of HP1-beta chromodomain binding to methylated histone tails | AlphaScreen HP1-beta / biotin-H3K9me3 peptide binding | Potency, µM (top dose mostly 114 µM), usual class: inhibitors | 0.56% of 390,000 active; further: nearly all actives have a fitted effect of over 70% in size
Target sequence (P83916 whole entry, looked up): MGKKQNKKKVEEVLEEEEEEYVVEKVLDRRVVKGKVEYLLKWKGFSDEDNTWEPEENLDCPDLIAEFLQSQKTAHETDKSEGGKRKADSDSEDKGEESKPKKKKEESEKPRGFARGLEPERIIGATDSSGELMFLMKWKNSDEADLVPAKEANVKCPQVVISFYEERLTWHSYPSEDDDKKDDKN
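Compound inhibition of the preformed complex between 50 nM HP1-beta and 50 nM biotinylated H3K9me3 peptide was read by AlphaScreen. Buffer was PBS pH 7.4 with 0.01% Tween-20. Incubations ran 30 min at room temperature, with 10 ug/mL donor/acceptor beads.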
Of the large screens only hits and unclear results are named; the others gave an inactive call. The call rests on the fitted dose curve; in most records, active means well fitted curve in the direction sought with a large enough effect; inconclusive means small, poorly fitted or top-dose-only effect, or another doubt; inactive means no such curve, though single readings can be large; an effect the other way counts as inactive or inconclusive.

Cc1cc2nc(-c3ccc[nH]c3=O)n(Cc3cccc(F)c3)c2cc1C	none
COc1ccccc1NC(=S)NNC(=O)c1ccccc1Br	G9a inh 35µM
COc1ccc(NCC(=O)N/N=C/C=C/c2ccccc2[N+](=O)[O-])cc1	G9a inh 11.2µM, BAZ2B inh 39.8µM, JMJD2A Tudor inh 79.4µM
COc1ccccc1NS(=O)(=O)c1ccc(N/N=C/c2ccccc2OCC(=O)O)c([N+](=O)[O-])c1	G9a inh 20µM, BAZ2B inh 40µM, JMJD2A Tudor inh 56µM, HP1b chromo inh inconclusive
CCN(CC)CCOc1ccccc1C(C)=O	G9a inh 11µM, BAZ2B inh 50µM, JMJD2A Tudor inh 18µM, HP1b chromo inh inconclusive
CC(C)(C)c1ccccc1OCC(=O)NCCCn1ccnc1	none
O=C(N/N=C/c1ccncc1)c1ccccn1	G9a inh 2µM, BAZ2B inh 50µM, Sfp PPTase inh inconclusive
O=C(Cn1cnc([N+](=O)[O-])c1)c1ccc(F)cc1	none (no result: Sfp PPTase inh)
O=C(NCc1cccc(Cl)c1)c1ccc(NC(=O)N2CC3CCCN3c3ccccc32)cc1 (centres undefined)	G9a inh 10µM, BAZ2B inh inconclusive, JMJD2A Tudor inh inconclusive (no result: Sfp PPTase inh)
O=C(CCN1CCC(c2ccccc2)C1)c1ccccc1 (centres undefined)	BAZ2B inh inconclusive (no result: G9a inh)
N#CC1=C(S)N(c2ccccc2)C(c2ccc(-c3cccc(Cl)c3)o2)NC1=O (centres undefined)	G9a inh inconclusive, BAZ2B inh inconclusive, JMJD2A Tudor inh inconclusive, Sfp PPTase inh 28µM
Cc1ccc(NC(=O)C2C3C=CC(O3)C2C(=O)O)c(C)c1 (centres undefined)	G9a inh 39.8µM
CC1CCCCN1S(=O)(=O)c1ccc(C(=O)Nc2nnc(-c3ccncc3)o2)cc1 (centres undefined)	JMJD2A Tudor inh inconclusive (no result: BAZ2B inh)
CS(=O)(=O)N1CCC2(CCN(Cc3ccncc3)CC2)CC1	none (no result: BAZ2B inh, JMJD2A Tudor inh, HP1b chromo inh)
COc1cccc(C2/C(=C(\O)c3ccc4c(c3)OCCO4)C(=O)C(=O)N2CCN(C)C)c1 (centres undefined)	G9a inh inconclusive
CCCC(=O)Nc1nc2n(n1)C(c1ccccc1)CC(=O)N2 (centres undefined)	none
Cn1c2ccccc2c(=O)c2c(=O)n(-c3ccccc3)c(-c3ccc(C(C)(C)C)cc3)nc21	none
O=C(Nc1ccccc1Cl)c1ccccc1Oc1ccc(C(F)(F)F)cc1[N+](=O)[O-]	BAZ2B inh inconclusive, JMJD2A Tudor inh 50µM, HP1b chromo inh inconclusive
CN(C)C(=O)NC1c2ccccc2-c2ccccc21	none
Cc1ccccc1C(=O)NNC(=S)NC(=O)c1ccccc1	G9a inh 4µM
COCCNC(=S)Nc1ccc([N+](=O)[O-])cc1C	Sfp PPTase inh 56µM (no result: G9a inh)
COc1cc(/C=C2\SC(=S)N(NC(=O)c3ccc(O)cc3)C2=O)ccc1O	BAZ2B inh 40µM, JMJD2A Tudor inh inconclusive, HP1b chromo inh 56µM
CN1CCN(c2ccc(S(=O)(=O)N3CCCCC3)cc2NC(=O)CCc2ccccc2)CC1	none (no result: Sfp PPTase inh)
O=C(CSC1=NCCS1)Nc1nc2c(s1)CCCC2	G9a inh 40µM, BAZ2B inh inconclusive, Sfp PPTase inh 56µM
CCCC(=O)Nc1ccc2nc(SCCOc3ccccc3)sc2c1	BAZ2B inh inconclusive (no result: Sfp PPTase inh)
Cn1c(=O)c2ncn(CC(=O)NC3CCCCCC3)c2n(C)c1=O	G9a inh 14µM
CCOC(=O)c1c(C)[nH]c(C)c1S(=O)(=O)N1CCC(C(=O)N2CCN(c3cccc(C)c3)C(C)C2)CC1 (centres undefined)	BAZ2B inh 79.4µM, JMJD2A Tudor inh inconclusive (no result: Sfp PPTase inh)
NC(=O)Cn1c(=O)n(CCc2ccccc2)c(=O)c2c3c(sc21)CCCC3	none
Cc1ccc(C(C[N+](=O)[O-])n2nc(C)cc2C)cc1 (centres undefined)	G9a inh inconclusive
CCCC(=O)N(c1ccc2oc(C)c(C(C)=O)c2c1)S(=O)(=O)c1ccc(CC)cc1	none (no result: Sfp PPTase inh)
CCN(Cc1cccs1)C(=O)CN1C(=O)NC(c2ccccc2)(c2ccccc2)C1=O	G9a inh 7.9µM (no result: Sfp PPTase inh)
COc1ccc(CCNC(=O)CCC(=O)Nc2ccc3nc(N4CCN(C)CC4)cc(C)c3c2)cc1OC	JMJD2A Tudor inh 79.4µM
S=c1[nH]nc(-c2ccco2)n1/N=C/c1ccccc1Cl	G9a inh 1.4µM, JMJD2A Tudor inh 32µM, Sfp PPTase inh inconclusive
CCCN(N=Nc1cccc([N+](=O)[O-])c1)c1cccc([N+](=O)[O-])c1	G9a inh 31.6µM, BAZ2B inh inconclusive, JMJD2A Tudor inh inconclusive
CCC(C(=O)NC1CC1)n1nc(C)c2c(C)n(-c3ccccc3)nc2c1=O (centres undefined)	none
